Reference: the supplement of paper PMC12669032

Test system: Lactobacillus paracasei
Assay: growth AUC relative to DMSO control (median of replicates) (fraction); higher = more growth (less inhibition), active = hit call of the paper
Details: 20 µM; 24 h;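 active = AUC reduced over 20% with Padj below 0.05 in at least 2 of 3 replicates; inactive = otherwise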
How it was run: (§1)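 Gut bacterial monocultures were grown anaerobically at 37 °C in mGAM, starting at OD600 0.05, with 20 µM compound (1% DMSO) in round-bottom 96-well plates under pierced gas-permeable seals. OD600 was read hourly for 24 h. Area under the growth curve (minimum OD set to 0) was normalised to the plate median of DMSO controls, or to row and column medians on the industrial chemical plate. The value is the median of three biological replicates grown on separate days.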

SMILES	growth AUC
Nc1cccc(O)c1	0.94 (inactive)
CCc1cccc(C)c1NC(C)C(=O)O (racemic)	0.968 (inactive)
CCc1ccc(C(c2ccc(CC)cc2)C(Cl)Cl)cc1	0.996 (inactive)
CC(C)N(C(=O)CS(=O)CC(=O)O)c1ccc(F)cc1 (stereo not drawn)	0.97 (inactive)
O=[N+]([O-])c1ccc(Oc2c(Cl)cc(Cl)cc2Cl)cc1	1.05 (inactive)
CCOC(=O)c1nc(C(Cl)(Cl)Cl)n(-c2ccc(Cl)cc2Cl)n1	1 (inactive)
Cc1ccc2c(c1)[C@H](Nc1nc(N)nc(C(C)F)n1)[C@@H](C)C2 (stereo partly drawn)	0.986 (inactive)
CCCCCCCC(=O)Oc1c(Br)cc(C#N)cc1Br	0.863 (inactive)
CCNc1nc(N)[nH]c(=O)n1	1.02 (inactive)
CN(C)C(=O)Nc1cc(C(C)(C)C)on1	1 (inactive)
O=C(NC(=O)c1c(F)cccc1F)Nc1cc(C(F)(F)F)cc(C(F)(F)F)c1Cl	0.861 (inactive)
COC(=O)CSc1cc(N=c2sc(=O)n3n2CCCC3)c(F)cc1Cl	0.974 (inactive)
CCN(Cc1c(F)cccc1Cl)c1c([N+](=O)[O-])cc(C(F)(F)F)cc1[N+](=O)[O-]	1.03 (inactive)
CCNC(=O)[C@@H](C)OC(=O)Nc1ccccc1	0.941 (inactive)
CON=C(Cc1cccnc1)c1ccc(Cl)cc1Cl	1.18 (inactive)
COC(=O)Nc1ccc(Cl)c(Cl)c1	1.08 (inactive)
CC[N+](CC)(CC(=O)Nc1c(C)cccc1C)Cc1ccccc1.O=C([O-])c1ccccc1	1.05 (inactive)
CC(C)(C)[C@@H](O)[C@@H](Cc1ccc(Cl)cc1)n1cncn1 (mixture of isomers)	0.954 (inactive)
COCC(=O)N(c1c(C)cccc1C)C(C)C(=O)O (stereo not drawn)	1.02 (inactive)
COC(=O)c1ccccc1S(=O)(=O)NC(=O)n1nc(OCC(C)O)n(C)c1=O (stereo not drawn)	1.03 (inactive)

SMILES	growth AUC
CCOC(=O)Cc1[nH]nc2ccc(Cl)cc12	0.917 (inactive)
CCCCCCCC/C=C\CCCCCCCC(N)=O	1.02 (inactive)
COC1CCC2(CC1)NC(=O)C(c1cc(C)ccc1C)=C2OC1OC(CO)C(O)C(O)C1O (stereo not drawn)	1.01 (inactive)
COC(=O)c1ccc(C(F)(F)F)nc1S(=O)(=O)[N-]C(=O)Nc1nc(OC)cc(OC)n1.[Na+]	0.921 (inactive)
COC1CCC2(CC1)NC(=O)C(c1cc(C)ccc1C)=C2O (stereo not drawn)	1.05 (inactive)
O=C(Nc1ccc(O)cc1-c1ccc(Cl)cc1)c1cccnc1Cl	1 (inactive)
Cc1nn(C)c(F)c1C(=O)Nc1ccccc1C(C)CC(C)C (stereo not drawn)	0.97 (inactive)
O=C(NCc1ncc(C(F)(F)F)cc1Cl)c1c(Cl)cccc1Cl	0.981 (inactive)
CC1COc2ccccc2N1C(=O)C(Cl)Cl (stereo not drawn)	1.11 (inactive)
CCc1cccc(C)c1NC(=O)C(=O)O	0.969 (inactive)
Cc1[nH]oc(=O)c1N=Nc1ccccc1Cl	0.955 (inactive)
COc1ccccc1C(=O)NS(=O)(=O)c1ccc(C(=O)NC2CC2)cc1	1 (inactive)
O=C(O)c1ccc(Cl)cc1Cl	0.994 (inactive)
CCCCCCCC/C=C\CCCCCCCCCCCCC	0.875 (inactive)
COC(=O)COc1ccc(Cl)cc1C	1.03 (inactive)
CC(C)OC(=O)N[C@H](C(=O)N[C@H](C)c1nc2ccc(F)cc2s1)C(C)C	1.03 (inactive)
CCNc1nc(N)nc(Cl)n1	0.891 (inactive)
Cc1nn(C)c(OCC(=O)c2ccccc2)c1C(=O)c1ccc(Cl)cc1Cl	0.991 (inactive)
Cc1cc(C)c(C2=C(O)C3(CCCC3)OC2=O)c(C)c1	1.02 (inactive)

Test system: Odoribacter splanchnicus
Assay: as above
Details: 20 µM; 24 h
How it was run: as §1

SMILES	growth AUC
Nc1cccc(O)c1	0.975 (inactive)
CCc1cccc(C)c1NC(C)C(=O)O (racemic)	0.999 (inactive)
CCc1ccc(C(c2ccc(CC)cc2)C(Cl)Cl)cc1	1 (inactive)
CC(C)N(C(=O)CS(=O)CC(=O)O)c1ccc(F)cc1 (stereo not drawn)	1.06 (inactive)
O=[N+]([O-])c1ccc(Oc2c(Cl)cc(Cl)cc2Cl)cc1	1.03 (inactive)
CCOC(=O)c1nc(C(Cl)(Cl)Cl)n(-c2ccc(Cl)cc2Cl)n1	1 (inactive)
Cc1ccc2c(c1)[C@H](Nc1nc(N)nc(C(C)F)n1)[C@@H](C)C2 (stereo partly drawn)	0.902 (inactive)
CCCCCCCC(=O)Oc1c(Br)cc(C#N)cc1Br	1.12 (inactive)
CCNc1nc(N)[nH]c(=O)n1	1.01 (inactive)
CN(C)C(=O)Nc1cc(C(C)(C)C)on1	0.942 (inactive)
O=C(NC(=O)c1c(F)cccc1F)Nc1cc(C(F)(F)F)cc(C(F)(F)F)c1Cl	0.936 (inactive)
COC(=O)CSc1cc(N=c2sc(=O)n3n2CCCC3)c(F)cc1Cl	1.01 (inactive)
CCN(Cc1c(F)cccc1Cl)c1c([N+](=O)[O-])cc(C(F)(F)F)cc1[N+](=O)[O-]	1.03 (inactive)
CCNC(=O)[C@@H](C)OC(=O)Nc1ccccc1	0.955 (inactive)
CON=C(Cc1cccnc1)c1ccc(Cl)cc1Cl	0.821 (inactive)
COC(=O)Nc1ccc(Cl)c(Cl)c1	0.974 (inactive)
CC[N+](CC)(CC(=O)Nc1c(C)cccc1C)Cc1ccccc1.O=C([O-])c1ccccc1	0.995 (inactive)
CC(C)(C)[C@@H](O)[C@@H](Cc1ccc(Cl)cc1)n1cncn1 (mixture of isomers)	1.13 (inactive)
COCC(=O)N(c1c(C)cccc1C)C(C)C(=O)O (stereo not drawn)	1.01 (inactive)
COC(=O)c1ccccc1S(=O)(=O)NC(=O)n1nc(OCC(C)O)n(C)c1=O (stereo not drawn)	0.943 (inactive)

SMILES	growth AUC
CCOC(=O)Cc1[nH]nc2ccc(Cl)cc12	1.08 (inactive)
CCCCCCCC/C=C\CCCCCCCC(N)=O	1.04 (inactive)
COC1CCC2(CC1)NC(=O)C(c1cc(C)ccc1C)=C2OC1OC(CO)C(O)C(O)C1O (stereo not drawn)	0.994 (inactive)
COC(=O)c1ccc(C(F)(F)F)nc1S(=O)(=O)[N-]C(=O)Nc1nc(OC)cc(OC)n1.[Na+]	1.07 (inactive)
COC1CCC2(CC1)NC(=O)C(c1cc(C)ccc1C)=C2O (stereo not drawn)	1.05 (inactive)
O=C(Nc1ccc(O)cc1-c1ccc(Cl)cc1)c1cccnc1Cl	0.872 (inactive)
Cc1nn(C)c(F)c1C(=O)Nc1ccccc1C(C)CC(C)C (stereo not drawn)	0.899 (inactive)
O=C(NCc1ncc(C(F)(F)F)cc1Cl)c1c(Cl)cccc1Cl	0.938 (inactive)
CC1COc2ccccc2N1C(=O)C(Cl)Cl (stereo not drawn)	0.979 (inactive)
CCc1cccc(C)c1NC(=O)C(=O)O	0.998 (inactive)
Cc1[nH]oc(=O)c1N=Nc1ccccc1Cl	1.06 (inactive)
COc1ccccc1C(=O)NS(=O)(=O)c1ccc(C(=O)NC2CC2)cc1	0.989 (inactive)
O=C(O)c1ccc(Cl)cc1Cl	1.01 (inactive)
CCCCCCCC/C=C\CCCCCCCCCCCCC	0.968 (inactive)
COC(=O)COc1ccc(Cl)cc1C	1.01 (inactive)
CC(C)OC(=O)N[C@H](C(=O)N[C@H](C)c1nc2ccc(F)cc2s1)C(C)C	1.02 (inactive)
CCNc1nc(N)nc(Cl)n1	1.02 (inactive)
Cc1nn(C)c(OCC(=O)c2ccccc2)c1C(=O)c1ccc(Cl)cc1Cl	0.961 (inactive)
Cc1cc(C)c(C2=C(O)C3(CCCC3)OC2=O)c(C)c1	0.563 (active)
